Test [1] in a line: Cytotoxicity counterscreen for inhibitors of SARS-CoV-2 cell entry (AID 1645845). Further: nearly all actives have a fitted effect of over 50% in size. The essentials: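 ATP-content luminescence (ATPLite 1step, 15 min RT) read after 48 h compound exposure of Expi293F cells stably expressing human ACE2; normalized to cells-only wells and media-only wells.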
(In general: Counterscreens check selectivity or assay interference.)

Test [2] is described as follows: Primary qHTS to identify inhibitors of SARS-CoV-2 cell entry (AID 1645846). Further: nearly all actives have a fitted effect of over 45% in size. The settings on record: activity change, negative = inhibition: at 57.1 µM (top of the series) unless noted. Put shortly:
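Inhibition of spike-mediated entry was scored in human ACE2-transfected Expi293F cells. Particles were MLV-pseudotyped with Wuhan-Hu-1 S carrying a 19-aa C-terminal deletion; signal was luciferase after two days, scaled between spike PP and fusion-protein-free PP.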

The structures appear in SMILES notation. Where “and” joins values, the source holds several entries; their conditions need not be identical. Equal entries are not always repeated. Results filed as inconclusive are left out. Entries that show only a call come without a potency. Calls of active or inactive are those of the source. The call rests on the fitted dose curve.
Potency means the concentration at half of the fitted maximal effect.

Take `FC(F)(F)C(Cl)Br` (stereo unspecified): the Potency result in test [1] was “inactive”. Further, the activity change, negative = inhibition in test [2] is -18.5%.
On the same counts, the results for `CN(C)CCC(c1ccccc1)c1ccccn1` (stereo unspecified) are “inactive” and -4.85%.
Turning to `CC(=O)N(CC(=O)N(C)C)c1ccccc1`, the Potency entry in test [1] and in test [2] was “inactive” throughout.
With `CCOc1ccccc1O[C@H](c1ccccc1)[C@H]1CNCCO1`, in test [1], the Potency result is “inactive”. Moreover, the activity change, negative = inhibition in test [2] worked out at 0.393%.
As for `CCOC(=O)[C@H](CCc1ccccc1)N[C@@H](C)C(=O)N1C(=O)N(C)C[C@H]1C(=O)O`, the Potency result in test [1] is “inactive”. Besides, the activity change, negative = inhibition in test [2] is -10.6%.
The like results for `COc1ccc2c(c1OC)C(=O)O[C@@H]2[C@H]1c2c(cc3c(c2OC)OCO3)CCN1C` were, in that order, “inactive” and -12.9%.
For `NCC1CCC(C(=O)Oc2ccc(CCC(=O)O)cc2)CC1` (stereo unspecified), the Potency entry in test [1] and in test [2] was “inactive” each time.
`COc1cc(OC)cc(OC)c1`: the Potency entry in test [1] and in test [2] was “inactive” each time.
As for `NC(=O)Cc1cccc(C(=O)c2ccccc2)c1N`, the Potency entry in test [1] and in test [2] was “inactive” each time.
On to `C[N+]1(CC2COC(c3ccccc3)(c3ccccc3)O2)CCCCC1` (stereo unspecified), for which the Potency entry in test [1] was “inactive”. Further, the activity change, negative = inhibition in test [2] was 1.26% [at 27.1 µM].
On the same counts, the results for `COc1cc(NS(=O)(=O)c2ccc(N)cc2)nc(OC)n1` are “inactive” and 2.7%.
For `CC(=O)N[C@H]1[C@H]([C@H](O)[C@H](O)CO)OC(C(=O)O)=C[C@@H]1N=C(N)N`, the Potency result in test [1] was “inactive”. The activity change, negative = inhibition in test [2] was -0.176%.
On to `NS(=O)(=O)c1cc2c(cc1Cl)NCNS2(=O)=O`, for which the Potency result in test [1] and in test [2] was “inactive” throughout.
On to `CCOC(=O)c1cccc(N)c1`, for which, in test [1], the Potency entry is “inactive”. Further, in test [2], the activity change, negative = inhibition is -8.06%.
On the same counts, the results for `C/C=C/c1ccc(O)c(OC)c1` are “inactive” and -1.3%.
On to `OCc1ccccc1O`, for which the Potency entry in test [1] and in test [2] was “inactive” each time.
With `CN1CCN(c2c(F)cc3c(=O)c(C(=O)O)cn(CCF)c3c2F)CC1`, the Potency entry in test [1] is “inactive”. In addition, the activity change, negative = inhibition in test [2] is 2.09%.
On the same counts, the results for `O=S1(=O)OC(c2ccc(O)cc2)(c2ccc(O)cc2)c2ccccc21` are “inactive” and 4.87%.
As to `COc1nc(C)nc(Cl)c1NC1=NCCN1`, the Potency entry in test [1] and in test [2] was “inactive” in each case.
Consider `CN1CCC(=C2c3ccccc3CC(=O)c3sccc32)CC1`, for which the Potency entry in test [1] is “inactive”. The activity change, negative = inhibition in test [2] is -26%.
With `Nc1ccc(C(=O)NCC(=O)O)cc1`, the Potency result in test [1] was “inactive”. Also, the activity change, negative = inhibition in test [2] came to 4.24%.
The like results for `CC(=O)O[C@]1(C(C)=O)CC[C@H]2[C@@H]3C=C(Cl)C4=CC(=O)CC[C@]4(C)[C@H]3CC[C@@]21C` were, in that order, “inactive” and -27.6%.
`CN(C)CCCN1c2ccccc2Sc2ccccc21`: the Potency entry in test [1] is “inactive”. In addition, the Potency in test [2] was 14.1 µM (active).
On the same counts, the results for `CC(O)COc1ccccc1` (stereo unspecified) are “inactive” and “inactive”.
On the same counts, the results for `O=C1OC2(c3ccc(O)cc3Oc3cc(O)ccc32)c2ccccc21` are “inactive” and “inactive”.
The like results for `O=C1c2cccc(O)c2C(=O)c2c(O)cccc21` were, in that order, “inactive” and “inactive”.
For `CCOC(=O)c1cc(=O)c2c(OCC(COc3cccc4oc(C(=O)OCC)cc(=O)c34)OC(=O)[C@@H](N)CCCCN)cccc2o1`, the Potency result in test [1] and in test [2] was “inactive” throughout.
On to `CN(CCCN1c2ccccc2CCc2ccccc21)CC(=O)c1ccc(Cl)cc1`, for which, in test [1], the Potency entry was “inactive”. Further, in test [2], the activity change, negative = inhibition is -5.87%.
Turning to `CCCCCCCCCCCCOCCOCCOCCOCCOCCOCCOCCOCCOCCO`, the Potency in test [1] and in test [2] was 11.2 µM (active) each time.
As for `CCN1CCCC(OC(=O)C(c2ccccc2)c2ccccc2)C1` (stereo unspecified), the Potency entry in test [1] is “inactive”. In test [2], the activity change, negative = inhibition is -0.255%.
The like results for `Cc1ccc(C(=O)Nc2ccc(S(=O)(=O)O)c3cc(S(=O)(=O)O)cc(S(=O)(=O)O)c23)cc1NC(=O)c1cccc(NC(=O)Nc2cccc(C(=O)Nc3cc(C(=O)Nc4ccc(S(=O)(=O)O)c5cc(S(=O)(=O)O)cc(S(=O)(=O)O)c45)ccc3C)c2)c1` were, in that order, “inactive” and -17.2% [at 27.1 µM].
In the case of `CCN(CC)CC(=O)OCC(=O)[C@@]1(O)CC[C@H]2[C@@H]3CCC4=CC(=O)CC[C@]4(C)[C@H]3[C@@H](O)C[C@@]21C`, the Potency result in test [1] and in test [2] was “inactive” in each case.
Take `C#C[C@]1(O)CC[C@H]2[C@@H]3CCC4=CC(=O)CC[C@@H]4[C@H]3CC[C@@]21C`: in test [1], the Potency entry is “inactive”. The activity change, negative = inhibition in test [2] was found to be 3.31%.
Take `Cc1ccc(N(CC2=NCCN2)c2cccc(O)c2)cc1`: the Potency entry in test [1] is “inactive”. Besides, in test [2], the activity change, negative = inhibition was -6.91% and 2.72%.
Turning to `CN1[C@@H]2CC[C@H]1CC(OC(=O)c1c[nH]c3ccccc13)C2` (stereo partly specified), the Potency entry in test [1] and in test [2] was “inactive” in each case.
As for `C[N+]1(C)CCC(=C(c2ccccc2)c2ccccc2)CC1`, the Potency result in test [1] is “inactive”. Also, the activity change, negative = inhibition in test [2] is -5.21%.
As for `O=C(O)/C=C/c1ccc(Cn2ccnc2)cc1`, the Potency entry in test [1] and in test [2] was “inactive” each time.
On to `CCN[C@@H]1C[C@H](N)[C@@H](OC2OC(CN)=CCC2N)[C@H](O)[C@H]1O[C@H]1OC[C@](C)(O)[C@H](NC)[C@H]1O` (stereo partly specified), for which the activity change, negative = cytotoxicity in test [1] was 0.776% [at 0.702 µM] (inactive). For the same compound, the activity change, negative = inhibition in test [2] was determined as 42.9% [at 0.702 µM].
On to `CCCC(=O)OC[C@@H](OC(=O)CCC)[C@@H](OC(=O)CCC)[C@H](Cn1c2nc(=O)[nH]c(=O)c-2nc2cc(C)c(C)cc21)OC(=O)CCC`, for which, in test [1], the Potency result is “inactive”. The activity change, negative = inhibition in test [2] is -16.8%.
For `CCCCCC1Nc2cc(C(F)(F)F)c(S(N)(=O)=O)cc2S(=O)(=O)N1` (stereo unspecified), the Potency entry in test [1] and in test [2] was “inactive” in each case.
`O=C1c2ccccc2C(=O)C1c1ccccc1`: the Potency result in test [1] and in test [2] was “inactive” throughout.
For the compound `C[C@@H]1C[C@H]2[C@@H]3CCC4=CC(=O)C=C[C@]4(C)[C@@]3(F)[C@@H](O)C[C@]2(C)[C@H]1C(=O)CO`, the Potency entry in test [1] and in test [2] was “inactive” each time.
With `O=C(OCC(COC(=O)c1cccnc1)(COC(=O)c1cccnc1)COC(=O)c1cccnc1)c1cccnc1`, the Potency entry in test [1] was “inactive”. In test [2], the activity change, negative = inhibition was -26.9%.

These data come from PubChem BioAssay (NCATS).
